# Data published in the supplement of paper PMC3334620.
# The full ranking holds about 33,000 sequences; the median of “E-score (-0.5 to 0.5)” is about -0.035, and the highest 2% start at about 0.35. The sample as a whole holds a higher share of the highest values than the screen did.
# Molecular target: T1, Pdr3 (UniProt P33200)
# T1 sequence: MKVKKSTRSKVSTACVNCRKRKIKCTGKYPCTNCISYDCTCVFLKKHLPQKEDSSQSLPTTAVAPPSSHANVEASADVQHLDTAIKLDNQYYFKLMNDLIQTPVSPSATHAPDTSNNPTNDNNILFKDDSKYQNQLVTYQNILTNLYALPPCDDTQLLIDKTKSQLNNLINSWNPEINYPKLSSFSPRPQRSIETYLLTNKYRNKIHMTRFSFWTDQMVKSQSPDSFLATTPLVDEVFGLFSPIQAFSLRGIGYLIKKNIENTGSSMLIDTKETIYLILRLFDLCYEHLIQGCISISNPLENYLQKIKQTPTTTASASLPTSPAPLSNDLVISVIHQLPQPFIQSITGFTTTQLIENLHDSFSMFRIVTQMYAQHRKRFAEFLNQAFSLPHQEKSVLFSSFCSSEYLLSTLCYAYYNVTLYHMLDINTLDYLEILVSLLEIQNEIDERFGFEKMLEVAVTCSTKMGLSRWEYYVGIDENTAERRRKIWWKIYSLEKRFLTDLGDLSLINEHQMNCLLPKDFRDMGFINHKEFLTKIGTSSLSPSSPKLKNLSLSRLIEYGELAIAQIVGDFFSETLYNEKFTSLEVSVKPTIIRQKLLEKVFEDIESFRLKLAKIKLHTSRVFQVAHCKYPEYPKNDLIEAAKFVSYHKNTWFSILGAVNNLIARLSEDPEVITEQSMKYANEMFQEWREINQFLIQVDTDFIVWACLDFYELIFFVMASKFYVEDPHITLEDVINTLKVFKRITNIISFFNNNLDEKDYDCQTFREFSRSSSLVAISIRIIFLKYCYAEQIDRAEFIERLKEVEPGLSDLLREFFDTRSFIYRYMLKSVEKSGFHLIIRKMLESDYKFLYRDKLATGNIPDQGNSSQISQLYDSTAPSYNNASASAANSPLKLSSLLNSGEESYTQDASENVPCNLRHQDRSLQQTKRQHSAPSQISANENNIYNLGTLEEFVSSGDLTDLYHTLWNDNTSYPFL
# Assay: PBM E-score (8-mer binding enrichment) (E-score (-0.5 to 0.5)); higher = stronger / more preferred TF binding
# Details: protein concentration: 200 nM; construct: GST-full length
# Procedure: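 Universal 'all 10-mer' protein binding microarrays (Agilent AMADID 015681) probed with GST-tagged S. cerevisiae TFs (full-length or DBD) made by in vitro transcription/translation (PURExpress), about 100-200 nM. Bound TF was detected with fluorescent anti-GST. Each ungapped 8-mer (which stands for itself and its reverse complement) is scored by the PBM enrichment score (E-score), a modified Wilcoxon-Mann-Whitney statistic from -0.5 to +0.5, computed with the Universal PBM Analysis Suite. Scale: above 0.35 generally sequence-specific binding.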
row,Sequence,PBM E-score
1,TGGAAAAA,0.0433
2,CTCGCGGC,0.171
3,ATGCACAA,-0.0898
4,AAGCGCTT,0.21
5,GTCGGAAA,0.416
6,CCGGAGCA,0.401
7,CATTCCGA,0.421
8,CCGTCCCG,0.371
9,ATGAGCTG,-0.0649
10,CAAACCGA,-0.0979
11,CTGCAGGC,-0.094
12,GTGGTGGA,-0.0783
13,CCCGGCGA,0.296
14,CGGATCCA,0.413
15,CTCGGAAA,0.372
16,GCTCCGGA,0.461
17,AGGCGCAC,0.147
18,TAGGGGAA,-0.157
19,CTGTTCCC,0.0618
20,ATCTCCTA,-0.245
21,GCGCCGCA,0.151
22,ACGCCGGG,0.251
23,ACGTTACG,-0.211
24,AGATTGTC,0.0868
25,GGCACCCC,-0.0993

row,Sequence,PBM E-score
1,GTGGCGGA,0.271
2,CGTCGTAA,-0.0777
3,AGGAAAAC,0.0846
4,AGAACTCC,0.0347
5,GGAAGATA,0.234
6,GACAAGGA,-0.0759
7,GGCGGCGA,0.243
8,CGTTGCCC,0.101
9,ACACCACT,0.108
10,GTCATCCA,-0.0723
11,TCCAAGGA,-0.00825
12,AGAGGACA,-0.0484
13,AACGGGAA,0.354
14,AGTGCGGA,0.377
15,AGTCTTAG,-0.224
16,ATCTCCGA,0.324
17,ATGCGCGG,0.355
18,ACTTTCGA,-0.0188
19,TACTGATA,0.0935
20,GGCGGCCC,-0.00494
21,AGCCGGAT,0.391
22,ATGTTCGC,-0.165
23,AATTTCCC,0.0432
24,AAGGTTGC,-0.0716
25,GTATCTGA,-0.146

row,Sequence,PBM E-score
1,GACGGATC,0.313
2,CCTCCGTA,0.222
3,AGGAATAG,-0.072
4,CGGACCCC,0.198
5,CGAAAAAG,0.159
6,CGCGGCAA,0.341
7,AATTCGGC,0.173
8,AACAGATC,-0.0307
9,CAGCCCGC,0.00736
10,ACTTCGGA,0.318
11,TGGAGTAA,-0.0368
12,GGATTTGA,-0.0356
13,AGTTTCCC,0.0499
14,CTCGGAGC,0.276
15,ATTGGGCA,-0.131
16,GGCGGGCA,0.219
17,GCGAGAGA,-0.148
18,CACGGAGC,0.374
19,ACGGACAC,0.321
20,TCCGGAAA,0.466
21,CCGGAGAC,0.37
22,CGATCCCC,0.0699
23,AGTTCCCA,0.16
24,ACGGAGCG,0.337
25,CCCATCCC,0.133

row,Sequence,PBM E-score
1,ACCGGGAC,0.318
2,CGGGGACG,0.124
3,TGCGGACA,0.237
4,CGCATCAC,-0.0776
5,CATGAACG,-0.0457
6,ATATCGAT,0.104
7,CAAAAAAA,0.211
8,AATTCCCG,0.298
9,TGCGCCAA,0.053
10,CCGGGTCG,0.378
11,CCTCCGCG,0.445
12,ATGGAAAA,0.0967
13,GCGCGGCA,0.237
14,CAAATGCG,0.0429
15,CCAAGCCA,-0.245
16,ACCAGCAA,0.0732
17,GTCTGACA,0.159
18,CGTCCGTA,0.176
19,CGCCCTCC,0.0638
20,AGGCGCCG,0.161
21,CGGGTCAA,0.387
22,ATGCCGGA,0.405
23,ATAGTCAT,-0.0921
24,CTGTCGCC,0.0223
25,AACCCCGG,0.312

row,Sequence,PBM E-score
1,CGCTGTAG,-0.00377
2,AGGCTAAA,-0.297
3,GTAGCGTA,-0.0161
4,CATGTGCG,0.0377
5,ACTGGCGG,0.153
6,AGGAGCCG,0.0342
7,CCCCGGCC,0.0967
8,CACCGCGC,0.166
9,ACGCGGAC,0.229
10,CCGAGAAA,0.357
11,CTCTCGGA,0.358
12,GCGAGAAA,-0.0403
13,ACTTGCTG,-0.278
14,TAAACGTA,-0.137
15,AATCCCGA,0.358
16,AGGGTTCC,0.249
17,CTGAATTC,-0.136
18,CTCGGATC,0.386
19,ACTAGCCG,0.105
20,CGGAAAGC,0.415
21,CGCCTGGC,-0.0374
22,CAGGGACA,0.0593
23,ACCGTTCT,-0.0192
24,CCCGCGCA,0.288
25,GAGCGGAA,0.415

row,Sequence,PBM E-score
1,CGGGATTC,0.382
2,GAACGGAA,0.469
3,CCGGGGGC,0.235
4,CTATGGCC,-0.124
5,CTCCATAA,-0.273
6,TGCGATAA,0.0592
7,CGTCGACC,0.0668
8,CGGCACAA,0.121
9,CAAATGGC,-0.156
10,CGGGTTCC,0.414
11,AACTTAAT,0.115
12,AGCACGAG,0.0609
13,AGGGCGGA,0.285
14,ATCGGCAT,0.175
15,CCAGCAAC,-0.00856
16,TAGCGGCA,0.107
17,GGGGAACA,-0.00834
18,GGGGAACC,-0.157
19,CTTCAAAG,-0.275
20,GATCGCCC,0.00089
21,GCACGGCC,0.21
22,CGGCAGCC,0.358
23,CGGAAGCA,0.428
24,ACCGGACG,0.311
25,CAAACGGA,0.37

row,Sequence,PBM E-score
1,CAACTTTA,-0.0602
2,CCTAGACG,0.012
3,CGGCGAAG,0.154
4,CACACCGC,0.166
5,ACGCCGAC,0.163
6,CCCACCCA,0.073
7,ATGCTATA,-0.21
8,AACGGAAA,0.464
9,ACTACCCT,-0.179
10,CAATCATG,-0.189
11,ATTCAAAA,0.0638
12,AAGTGCTC,-0.107
13,ACCGGAAA,0.405
14,TGACGAAA,-0.112
15,ACCGCGCT,0.139
16,AGGATCCG,0.301
17,ATCTGATA,-0.18
18,TCCGGGCA,0.346
19,ACTCAACC,-0.035
20,CCGGGTAC,0.303
21,ATGTCCGC,0.223
22,ACGGGACG,0.295
